The entries come from a sample that favours hits as a whole.
Pf apPOL inh = Pf-apPOL inhibitors, biochemical, fluorescence. Recombinant Pf-apPOL, molecular beacon fluorescence, 1.5 h. 0.25% of 210,000 active. inhibition, % at 10 µM. Plasmodium falciparum apicoplast DNA polymerase (apPOL)
mHTT CaM bind = mutant huntingtin-calmodulin interaction inhibitors – biochemical, AlphaScreen, primary screen | inhibition, % at 15 µM | AlphaScreen His-mHTT/GST-CaM binding, luminescence | P42858 | 3.6% of 190,000 active;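 further: 0% = both proteins with DMSO and 100% = one protein alone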
Numbers without * were called inactive; . = no result shown; ! = a repeat was not active. No stated cut-off is given here; in the data, active means inhibition above about 50%; inactive means the rest.

SMILES | Pf apPOL inh | mHTT CaM bind
COc1ccc(C=C2Oc3c(ccc(O)c3CN3CCCC(C)C3)C2=O)c(OC)c1OC (stereo unspecified) | -7.9 | 26.8
O=C1CCC[C@@H]2C[C@@]3(C[C@@H]4CCN1[C@H]24)Nc1cc([N+](=O)[O-])ccc1NC3=NC1CCCCC1 | -2.9 | 51.3*
COc1ccc(C2C(C(=O)Nc3cc(C)ccc3OC)CCC(=O)N2c2ccc(OC)cc2)cc1 (stereo unspecified) | -4.8 | 56.0*
CC(=O)N1CCCC(c2ccnc(Nc3cccc(C)c3)n2)C1 (stereo unspecified) | -6.8 | 10.9
Cc1cc(Br)cc2c1NC(=O)C2(O)N1CCOCC1 (stereo unspecified) | -2.2 | -5.0
O=C(O)C1C2C=CC(C2)C1C(=O)Nc1ncccc1O (stereo unspecified) | 79.5* | 4.0
COc1ccc(Oc2coc3c4c(ccc3c2=O)OCN(C(C)C)C4)cc1 | -5.6 | -1.0
O=C(Nc1cccc(F)c1)N1CCCC2(C1)Nc1cccnc1NC2=NCc1ccccc1 (stereo unspecified) | -8.0 | 64.0*
NC(=O)c1c(Nc2ccc3c(c2)OCO3)sc(C(=O)c2ccc(Cl)cc2)c1N | -4.5 | 56.0*
Cc1nnc(N2C(=O)C(O)=C(C(=O)c3cccs3)C2c2ccc(Cl)c(Cl)c2)s1 (stereo unspecified) | -4.1 | 92.0*
Cc1cc(C)c(C)c(S(=O)(=O)N2CCC(N3CCCCC3)CC2)c1C | -7.7 | -4.4
CC(=O)Nc1c(C(C)=O)c(C)nc2ccccc12 | -7.1 | -0.2
COc1ccccc1NC(=O)N1CCc2c(c(COCc3cccc(F)c3)nn2C)C1 | -2.7 | 20.4
COc1ccc(CNC(=O)[C@@H]2CC=C[C@@H]3CCN(Cc4ccccc4)C(=O)[C@@H]32)cc1 | -0.5 | 5.3
O=C(Nc1c2c(nn1-c1ccc(Cl)cc1)CSC2)c1c(F)cccc1F | 1.8 | 16.0
CC(C)C1C(=O)N(Cc2cn(CC3CCCCC3)nn2)CCS(=O)(=O)N1Cc1ccc(-c2ccc(F)nc2)cc1 (stereo unspecified) | -0.3 | 24.8
COc1ccc(NC(=O)CC(C)C)cc1N1CCCC1=O | -6.3 | -10.1
CCc1cccc(NC(=O)CN2C(=O)NC3(CCCCC3)C2=O)c1 | 0.4 | 4.3
O=C(Nc1ccc(S(=O)(=O)Nc2nccs2)cc1)Nc1ccc(Cl)c(Cl)c1 | -3.3 | 78.1*
CN(C)CCCN(C(=O)C1=COCCO1)c1nc2ccc(Br)cc2s1 | -15.7 | 22.6
Cc1ccc(N2NC(=O)/C(=C\c3ccc(Cl)cc3Cl)C2=O)cc1Cl | 3.6 | 90.0*
Brc1cccc(C2=Nn3c(nnc3-c3ccccn3)SC2)c1 | . | 54.4*
Cc1cccc(N2CCN(C(=O)c3ccc4c(c3)N(C)C3CCCCN3C4=O)CC2)c1 (stereo unspecified) | -0.9 | 1.8
COc1ccc(OC)c2sc(N(CCCn3ccnc3)C(=O)Cc3ccccc3)nc12 | -8.5 | 67.7*
Fc1ccc(C2=Nn3c(nnc3-c3cccnc3)SC2)cc1 | -4.1 | -5.0
SMILES | Pf apPOL inh | mHTT CaM bind
O=C(CC(NCc1ccco1)C(=O)O)Nc1cc(Cl)ccc1O (stereo unspecified) | 0.7 | 4.9
COc1ccc(C)c2sc(N(Cc3cccnc3)C(=O)c3ccc([N+](=O)[O-])s3)nc12 | -1.8 | -9.6
COc1cccc(Oc2c(C)oc3c(CN(C)C)c(O)ccc3c2=O)c1 | 0.8 | -0.7
CCN1CCN(C(=O)c2nc(N3CCC(C)CC3)c3c(C)scc3n2)CC1 | -1.4 | 42.2
COc1cc(-c2nc(-c3ccsc3)c(-c3ccccc3)[nH]2)cc(OC)c1O | -7.2 | 87.0*
Cc1nnc(-c2ccc(N3CCc4ccccc4C3)c([N+](=O)[O-])c2)o1 | -7.1 | 45.2
Cc1cc(-n2nnc(C(=O)O)c2-c2ccncc2)ccc1F | -1.6 | -11.0
COc1ccccc1CN1CCc2nc(N3CCN(c4ncccn4)CC3)ncc2C1 | 4.9 | 100.2*
COc1ccc(NS(=O)(=O)c2cccc(C(=O)Nc3cccc(C(=O)O)c3)c2)cc1 | 3.7 | 4.2
O=C(Nc1ccc(Cl)c(Cl)c1)c1cc(S(=O)(=O)NC2CCCCC2)ccc1F | -4.5 | 78.0*
COCOCCn1cc(CN2CCS(=O)(=O)N(Cc3ccc(-c4ccc(C)cc4)cc3)C(C(C)C)C2=O)nn1 (stereo unspecified) | -12.3 | 10.0
CC(=O)N(C1=C(N2CCOCC2)C(=O)c2ccccc2C1=O)c1ccccc1 | -0.2 | 19.8
CCOc1ccc2c(c1)-c1c(sn(-c3ccc(C(C)C)cc3)c1=S)C(C)(C)N2 | . | 76.4*
